# Results from ChEMBL document CHEMBL3988442, “University of Dundee, Small-Polar-MMV Screening Library” (2021).
# For some of these results: Potency and affinity values are given separately.
# What was measured:
# Design in all cases: scale not given: direction of the effect not stated beside the values
# [1] = target: Protein translocase subunit SecA (Escherichia coli (strain K12)) (UniProt P10408); test: Assay to Identify E. coli SecA ATPase Inhibitors; type: functional; details: 30 µM
# [2] = target: T1, Ubiquitin-activating enzyme e1, putative (Leishmania donovani (strain BPK282A1)) (UniProt E9BSI1); test: Leishmania donovani Ubiquitin Activating Enzyme (LdE1); type: functional; details: 30 µM
# T1 sequence (whole entry): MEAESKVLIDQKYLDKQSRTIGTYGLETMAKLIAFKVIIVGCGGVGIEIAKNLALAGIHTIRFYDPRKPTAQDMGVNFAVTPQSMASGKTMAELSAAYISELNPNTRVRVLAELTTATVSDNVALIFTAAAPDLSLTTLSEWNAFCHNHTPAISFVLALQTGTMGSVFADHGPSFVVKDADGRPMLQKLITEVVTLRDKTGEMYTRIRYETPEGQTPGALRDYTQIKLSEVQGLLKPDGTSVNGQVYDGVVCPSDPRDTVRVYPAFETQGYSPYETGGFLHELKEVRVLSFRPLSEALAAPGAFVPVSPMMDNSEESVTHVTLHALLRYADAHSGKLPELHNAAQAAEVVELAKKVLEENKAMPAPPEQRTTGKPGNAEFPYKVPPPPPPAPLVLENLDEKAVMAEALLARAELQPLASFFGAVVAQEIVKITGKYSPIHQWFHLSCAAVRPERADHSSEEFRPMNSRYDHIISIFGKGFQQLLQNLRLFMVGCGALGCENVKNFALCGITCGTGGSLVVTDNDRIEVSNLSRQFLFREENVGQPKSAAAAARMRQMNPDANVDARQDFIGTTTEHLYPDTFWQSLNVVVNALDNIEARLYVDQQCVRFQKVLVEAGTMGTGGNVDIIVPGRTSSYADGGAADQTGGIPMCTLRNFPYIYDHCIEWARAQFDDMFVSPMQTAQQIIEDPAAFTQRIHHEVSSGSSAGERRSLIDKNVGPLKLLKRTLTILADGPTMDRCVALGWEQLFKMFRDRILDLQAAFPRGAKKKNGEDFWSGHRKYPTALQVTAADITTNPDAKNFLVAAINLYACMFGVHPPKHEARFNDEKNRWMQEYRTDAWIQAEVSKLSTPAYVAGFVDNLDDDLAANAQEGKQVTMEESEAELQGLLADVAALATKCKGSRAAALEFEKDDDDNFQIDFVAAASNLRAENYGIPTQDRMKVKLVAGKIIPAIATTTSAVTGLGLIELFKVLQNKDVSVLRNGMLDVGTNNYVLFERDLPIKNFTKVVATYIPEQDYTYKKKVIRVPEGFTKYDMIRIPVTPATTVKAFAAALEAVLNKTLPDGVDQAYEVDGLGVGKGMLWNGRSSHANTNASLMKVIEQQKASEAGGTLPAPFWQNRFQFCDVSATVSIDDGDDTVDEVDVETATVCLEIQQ
# [3] = target: AMP-activated protein kinase, AMPK (Homo sapiens) (UniProt P54646+O43741+P54619+Q9UGJ0+Q9Y478+Q13131+Q9UGI9); test: AMP-dependent Kinase enzyme assay. An in vitro enzyme assay that detects ADP turnover that is directly proportional to AMPK activity. This uses naive AMPK that is activated during the assay with MK-8722; type: functional; details: 30 µM
# [4] = target: Sialic acid-binding Ig-like lectin 9 (Homo sapiens) (UniProt Q9Y336); test: Hs-Siglec9 ALPHAscreen SOP 20170721; details: 10 µM
# Chain of Sialic acid-binding Ig-like lectin 9 (Homo sapiens) (Q9Y336 whole entry): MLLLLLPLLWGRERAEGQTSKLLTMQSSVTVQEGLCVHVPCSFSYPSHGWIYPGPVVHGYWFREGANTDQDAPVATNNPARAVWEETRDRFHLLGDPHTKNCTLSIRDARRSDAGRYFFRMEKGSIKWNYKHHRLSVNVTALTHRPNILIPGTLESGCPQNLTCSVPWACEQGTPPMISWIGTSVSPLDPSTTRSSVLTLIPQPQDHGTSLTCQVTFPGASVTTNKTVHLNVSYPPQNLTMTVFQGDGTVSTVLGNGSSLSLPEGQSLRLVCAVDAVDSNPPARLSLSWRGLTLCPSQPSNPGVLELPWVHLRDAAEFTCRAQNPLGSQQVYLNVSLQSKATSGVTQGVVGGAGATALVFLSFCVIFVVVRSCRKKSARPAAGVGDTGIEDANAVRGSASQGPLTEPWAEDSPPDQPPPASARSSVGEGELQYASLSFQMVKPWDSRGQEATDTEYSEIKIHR
# Trypanosoma cruzi = test: Trypanosoma cruzi phosphomannomutase and mannose-1-phosphate guanylyltransferase assay; type: functional; details: 10 µM
# [5] = target: T2, Arginase-2, mitochondrial (Homo sapiens) (UniProt P78540); test: in vitro enzyme assay to detect the production of urea directly proportional to the activity of Arginase II; type: functional; details: 33.3 µM; further: in the data most compounds retested in dose-response had high values
# T2 sequence (whole entry): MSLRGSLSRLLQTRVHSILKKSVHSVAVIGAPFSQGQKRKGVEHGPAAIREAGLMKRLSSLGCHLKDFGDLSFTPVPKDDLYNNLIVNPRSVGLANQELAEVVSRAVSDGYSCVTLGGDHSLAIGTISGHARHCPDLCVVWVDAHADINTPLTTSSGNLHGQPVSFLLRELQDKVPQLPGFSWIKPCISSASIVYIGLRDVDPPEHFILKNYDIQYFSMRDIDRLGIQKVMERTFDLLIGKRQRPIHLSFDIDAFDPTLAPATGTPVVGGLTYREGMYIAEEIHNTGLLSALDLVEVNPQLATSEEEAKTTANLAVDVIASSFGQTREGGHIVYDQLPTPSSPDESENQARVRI
# [6] = target: T3, Proteasome subunit beta (Trypanosoma cruzi) (UniProt O96673); test: Trypanosoma cruzi proteasome chymotrypsin-like activity (TcProtChymo) assay.; further: in the data most compounds retested in dose-response had high values; type: functional; details: 9.37 µM
# T3 sequence (whole entry): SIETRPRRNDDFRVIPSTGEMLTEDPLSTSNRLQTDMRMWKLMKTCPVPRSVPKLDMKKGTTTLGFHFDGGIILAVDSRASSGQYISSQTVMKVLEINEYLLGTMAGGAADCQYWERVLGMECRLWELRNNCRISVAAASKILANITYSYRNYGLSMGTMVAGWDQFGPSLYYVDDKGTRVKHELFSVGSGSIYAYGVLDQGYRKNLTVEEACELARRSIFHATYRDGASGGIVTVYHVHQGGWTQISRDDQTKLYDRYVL
# Homo sapiens = species on record: Homo sapiens; test: To identify inhibition of the IFN signalling (Jak-Stat) pathway via expression of an eGFP reporter gene under the control of an IFN-stimulated response element (ISRE) containing MxA promoter.; type: functional; details: 30 µM
# [7] = target: T4, Tyrosyl-tRNA synthetase, putative (Trypanosoma cruzi (strain CL Brener)) (UniProt Q4DSP6); test: Trypanosoma cruzi tyrosyl tRNA synthetase (TcYRS) _High Tyrosine SOP; type: functional; details: 30 µM; further: in the data most compounds retested in dose-response had high values
# T4 sequence (whole entry): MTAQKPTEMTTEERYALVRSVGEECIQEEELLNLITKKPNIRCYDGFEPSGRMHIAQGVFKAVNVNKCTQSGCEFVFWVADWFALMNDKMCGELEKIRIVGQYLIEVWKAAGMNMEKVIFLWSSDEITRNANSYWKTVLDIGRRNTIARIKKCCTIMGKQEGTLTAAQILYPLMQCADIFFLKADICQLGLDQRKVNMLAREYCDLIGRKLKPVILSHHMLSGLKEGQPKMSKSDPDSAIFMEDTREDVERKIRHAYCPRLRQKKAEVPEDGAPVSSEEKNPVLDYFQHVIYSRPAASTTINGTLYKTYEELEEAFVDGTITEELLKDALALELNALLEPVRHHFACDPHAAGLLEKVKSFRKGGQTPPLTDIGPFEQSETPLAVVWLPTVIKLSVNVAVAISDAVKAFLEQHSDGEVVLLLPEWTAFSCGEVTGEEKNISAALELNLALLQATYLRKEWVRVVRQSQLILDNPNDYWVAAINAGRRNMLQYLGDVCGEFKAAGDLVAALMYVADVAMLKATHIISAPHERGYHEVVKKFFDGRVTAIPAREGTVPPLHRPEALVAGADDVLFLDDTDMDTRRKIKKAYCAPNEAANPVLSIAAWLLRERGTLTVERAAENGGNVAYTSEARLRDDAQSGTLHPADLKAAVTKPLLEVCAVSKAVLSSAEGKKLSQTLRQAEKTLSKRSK
# [8] = target: T4, Tyrosyl-tRNA synthetase, putative (Trypanosoma cruzi (strain CL Brener)); test: Trypanosoma cruzi tyrosyl tRNA synthetase (TcYRS) SOP; type: functional; details: 30 µM
# [9] = target: Chromo domain-containing protein 1 (Saccharomyces cerevisiae (strain ATCC 204508 / S288c) (Baker's yeast)) (UniProt P32657); test: ScCHD-1 Enzyme Inhibition Assay; type: functional; details: 30 µM; further: in the data most compounds retested in dose-response had high values
# Chain of Chromo domain-containing protein 1 (Saccharomyces cerevisiae (strain ATCC 204508 / S288c) (Baker's yeast)) (P32657 whole entry, the tested form may be a part): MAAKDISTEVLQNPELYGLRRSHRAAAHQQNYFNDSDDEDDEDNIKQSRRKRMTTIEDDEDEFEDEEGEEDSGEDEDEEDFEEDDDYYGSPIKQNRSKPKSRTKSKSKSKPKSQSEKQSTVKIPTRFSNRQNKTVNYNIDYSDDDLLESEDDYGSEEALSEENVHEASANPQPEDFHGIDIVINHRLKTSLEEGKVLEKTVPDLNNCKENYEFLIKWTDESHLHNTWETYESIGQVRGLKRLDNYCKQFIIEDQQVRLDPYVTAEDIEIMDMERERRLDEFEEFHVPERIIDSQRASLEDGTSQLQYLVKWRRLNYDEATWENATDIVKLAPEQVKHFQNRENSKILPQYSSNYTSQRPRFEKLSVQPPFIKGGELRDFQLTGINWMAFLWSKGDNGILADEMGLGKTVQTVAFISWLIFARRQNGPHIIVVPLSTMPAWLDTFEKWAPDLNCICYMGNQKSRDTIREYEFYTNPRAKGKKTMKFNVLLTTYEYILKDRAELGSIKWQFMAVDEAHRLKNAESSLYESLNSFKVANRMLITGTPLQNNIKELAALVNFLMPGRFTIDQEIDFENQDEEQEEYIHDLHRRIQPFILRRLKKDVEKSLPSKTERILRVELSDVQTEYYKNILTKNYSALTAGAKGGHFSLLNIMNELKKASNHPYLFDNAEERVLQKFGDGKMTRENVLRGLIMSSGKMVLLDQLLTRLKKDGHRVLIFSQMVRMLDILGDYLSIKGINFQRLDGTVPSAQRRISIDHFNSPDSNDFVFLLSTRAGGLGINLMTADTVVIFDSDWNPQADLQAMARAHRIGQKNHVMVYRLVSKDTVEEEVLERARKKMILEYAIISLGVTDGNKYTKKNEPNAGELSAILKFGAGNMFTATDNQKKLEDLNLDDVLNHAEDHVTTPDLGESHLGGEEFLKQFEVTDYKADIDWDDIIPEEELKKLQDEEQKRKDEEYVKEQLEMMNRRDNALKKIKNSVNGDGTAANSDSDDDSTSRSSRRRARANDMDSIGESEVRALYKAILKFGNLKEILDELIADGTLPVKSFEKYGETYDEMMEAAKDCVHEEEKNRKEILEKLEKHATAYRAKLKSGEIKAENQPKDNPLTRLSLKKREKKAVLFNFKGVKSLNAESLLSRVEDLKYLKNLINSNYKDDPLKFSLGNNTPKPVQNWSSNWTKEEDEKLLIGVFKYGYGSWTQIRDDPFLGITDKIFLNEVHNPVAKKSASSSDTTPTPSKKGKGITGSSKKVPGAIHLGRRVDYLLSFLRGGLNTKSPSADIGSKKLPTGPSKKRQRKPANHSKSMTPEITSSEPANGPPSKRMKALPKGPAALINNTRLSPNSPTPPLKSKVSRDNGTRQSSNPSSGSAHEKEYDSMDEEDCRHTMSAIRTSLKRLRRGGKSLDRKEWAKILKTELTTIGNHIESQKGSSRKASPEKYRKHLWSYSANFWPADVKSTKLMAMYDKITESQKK
# Chain of Protein translocase subunit SecA (Escherichia coli (strain K12)) (P10408 whole entry): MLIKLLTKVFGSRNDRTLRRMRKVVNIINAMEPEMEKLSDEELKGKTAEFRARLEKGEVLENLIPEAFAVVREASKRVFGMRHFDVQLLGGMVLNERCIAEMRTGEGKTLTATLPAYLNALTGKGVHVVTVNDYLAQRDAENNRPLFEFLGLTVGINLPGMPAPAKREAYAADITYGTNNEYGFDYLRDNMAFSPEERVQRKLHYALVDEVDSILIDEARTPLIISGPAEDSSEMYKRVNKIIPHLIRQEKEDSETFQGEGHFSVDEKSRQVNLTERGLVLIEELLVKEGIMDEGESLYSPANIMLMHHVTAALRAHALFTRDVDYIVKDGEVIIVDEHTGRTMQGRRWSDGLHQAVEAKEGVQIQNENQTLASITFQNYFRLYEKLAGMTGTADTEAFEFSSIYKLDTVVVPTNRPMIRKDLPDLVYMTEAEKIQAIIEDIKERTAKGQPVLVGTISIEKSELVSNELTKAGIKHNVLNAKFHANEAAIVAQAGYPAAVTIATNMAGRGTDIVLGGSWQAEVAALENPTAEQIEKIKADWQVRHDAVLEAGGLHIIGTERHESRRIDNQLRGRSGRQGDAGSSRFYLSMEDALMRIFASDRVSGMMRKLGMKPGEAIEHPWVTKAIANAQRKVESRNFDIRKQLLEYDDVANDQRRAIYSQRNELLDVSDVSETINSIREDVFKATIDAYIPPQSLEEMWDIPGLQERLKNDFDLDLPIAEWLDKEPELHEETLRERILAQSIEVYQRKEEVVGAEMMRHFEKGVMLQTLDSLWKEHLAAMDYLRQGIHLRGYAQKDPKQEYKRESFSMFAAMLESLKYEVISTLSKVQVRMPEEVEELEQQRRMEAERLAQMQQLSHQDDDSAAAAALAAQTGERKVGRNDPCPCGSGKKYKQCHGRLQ
SMILES,Percent Effect [1] [%],Percent Effect [2] [%],Percent Effect [3] [%],Percent Effect [4] [%],Percent Effect (Trypanosoma cruzi) [%],Percent Effect [5] [%],Percent Effect [6] [%],Percent Effect (Homo sapiens) [%],Percent Effect [7] [%],Percent Effect [8] [%],Percent Effect [9] [%]
CC(CNC(=O)Nc1cn[nH]c1)N1CCc2ccccc2C1 (stereo not given),-4.87,15.6,-4.05,-3.09,-1.67,0.632,14.2,12.5,9.52,21.2,-18
CC(=O)Nc1nc(C(=O)N2CCCC2Cn2cc(C)cn2)cs1 (stereo not given),-5.22,10.4,1.53,17.1,-6.76,1.47,14.5,26.6,2.86,9.41,-19.2
Cc1occc1C(=O)N1CCO[C@H]2[C@@H](Oc3ccccn3)CC[C@@H]21,-1.87,0,5.36,1.56,0.984,0.699,9.25,5.34,3.19,3.85,4.85
Cc1nccn1CC1CCCN1CCCc1nc(-c2cccs2)no1 (stereo not given),-0.0404,21.6,-8.26,-4.35,-2.92,-11.6,13.3,36.5,3.45,13.6,2.34
CSCC[C@H](N)C(=O)NCc1cc2n(n1)CCCN(C(=O)C1CCC1)C2,-0.458,6.94,-3.76,1.43,8.26,-0.442,10.5,-24.3,0,12.8,-3.49
